This is an account of results in PubChem BioAssay (NCI).

The panel holds about 79,000 compounds, 15% with a hit somewhere; the sample as a whole holds those more often. A number with no mark means an inactive call. Active and inactive are the calls of the source. Rule as the data show it: active = growth inhibition above about 70%; inactive = the rest.

The nature of test [1]: NCI Yeast Anticancer Drug Screen. Data for the rad50 strain (AID 155).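 Also: 0% = growth of vehicle-only cultures of the same strain.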 The settings on record: S. cerevisiae rad50 strain growth inhibition, active compounds read high. A digest of the protocol: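 Vehicle-treated cultures provide the reference for the growth inhibition reported for compound-exposed, repair-deficient yeast.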
Test [2] in a line: NCI Yeast Anticancer Drug Screen. Data for the mec2-1 strain (AID 157). The settings on record: S. cerevisiae mec2-1 strain, active compounds read high. A digest of the protocol:
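Each compound was tested on mec2-1 yeast, a strain altered in DNA damage repair or cell cycle control. Growth inhibition is reported relative to vehicle.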

Test [3] in a line: NCI Yeast Anticancer Drug Screen. Data for the sgs1 mgt1 strain (AID 161).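 Also: 0% = growth of cultures given vehicle only.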 The following applies: S. cerevisiae sgs1 mgt1 strain, active compounds read high. Summed up: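 Mutant yeast exposed to compound; growth scored against vehicle-only wells.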
Test [4] can be described thus: NCI Yeast Anticancer Drug Screen. Data for the cln2 rad14 strain (AID 165).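 Also: 0% = growth equal to vehicle treated cultures.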 The settings on record: S. cerevisiae cln2 rad14 strain, active compounds read high. A digest of the protocol: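 Test compounds were added to cln2 rad14 yeast cultures; inhibition of growth was then determined by comparison with vehicle treatment.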
The nature of test [5]: NCI Yeast Anticancer Drug Screen. Data for the bub3 strain (AID 167). The following applies: S. cerevisiae bub3 mutant strain, active compounds read high. Summed up:
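Mutant yeast screening strain plus compound; vehicle-treated cultures serve as the 0% inhibition reference.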

The nature of test [6]: NCI Yeast Anticancer Drug Screen. Data for the mlh1 rad18 strain (AID 175). The settings on record: S. cerevisiae mlh1 rad18 strain growth inhibition, active compounds read high. Summed up: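 Inhibition values reflect reduced growth of mutant yeast versus vehicle-treated controls following compound exposure; the mutations affect DNA damage repair.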
The mark [7] stands for this setting: at 5.0 µM (retest, dose inferred, filed as 0.5).
[8] abbreviates: at 50.0 µM (retest, dose inferred, filed as 5.0).

With `N#CS/C(Cl)=C(/C(Cl)=C(Cl)Cl)[N+](=O)[O-]`, the growth inhibition in test [1] (setting [7]) is 5%; in test [1] (setting [8]), 99% (active); in test [1] (at 50.0 µM), 84.8% (active); in test [2] (setting [7]), 18%; in test [2] (setting [8]), 99% (active); in test [2] (at 50.0 µM) it was 70.7% (active). For the same compound, the growth inhibition in test [3] (setting [7]) is -3%; in test [3] (setting [8]), 98% (active); in test [3] (at 50.0 µM), 87.4% (active); in test [4] (setting [7]), -5%; in test [4] (setting [8]), 98% (active); in test [4] (at 50.0 µM), 48.6%. Further, the growth inhibition in test [5] (setting [7]) is -21%; in test [5] (setting [8]), 99% (active); in test [5] (at 50.0 µM), 85.7% (active); in test [6] (setting [7]), -15%; in test [6] (setting [8]), 99% (active); in test [6] (at 50.0 µM), 81.2% (active).

`O=C1CSC(=S)N1c1ccc(I)cc1`: the growth inhibition in test [1] (setting [7]) is 1%; in test [1] (setting [8]), 34%; in test [1] (at 50.0 µM), 99% (active); in test [2] (setting [7]), -2%; in test [2] (setting [8]) it was 11%; in test [2] (at 50.0 µM) it was 99% (active). In addition, the growth inhibition was 2% in test [3] (setting [7]); 59% in test [3] (setting [8]); 99.2% (active) in test [3] (at 50.0 µM); -2% in test [4] (setting [7]); -8% in test [4] (setting [8]); 83.8% (active) in test [4] (at 50.0 µM). The growth inhibition was -6% in test [5] (setting [7]); 26% in test [5] (setting [8]); 99% (active) in test [5] (at 50.0 µM); 0% in test [6] (setting [7]); 75% (active) in test [6] (setting [8]); 98.7% (active) in test [6] (at 50.0 µM).

With `O=C(O)C(SC1=NNC2(C(=O)N1)c1ccccc1-c1ccccc12)SC1=NNC2(C(=O)N1)c1ccccc1-c1ccccc12`, the growth inhibition was 4% in test [1] (setting [7]); 96% (active) in test [1] (setting [8]); 97.5% (active) in test [1] (at 50.0 µM); -19% in test [2] (setting [7]); 92% (active) in test [2] (setting [8]); 96.3% (active) in test [2] (at 50.0 µM). The growth inhibition in test [3] (setting [7]) is 2%; in test [3] (setting [8]), 96% (active); in test [3] (at 50.0 µM) it was 97.4% (active); in test [4] (setting [7]) it was 4%; in test [4] (setting [8]), 66%; in test [4] (at 50.0 µM) it was 95.8% (active). Moreover, the growth inhibition in test [5] (setting [7]) was 9%; in test [5] (setting [8]), 93% (active); in test [5] (at 50.0 µM) it was 98% (active); in test [6] (setting [7]) it was -15%; in test [6] (setting [8]) it was 95% (active); in test [6] (at 50.0 µM), 97.3% (active).

On to `COc1cc(/C=C/c2cc[n+](C)cc2)ccc1O`, for which the growth inhibition was -11% in test [1] (setting [7]); -14% in test [1] (setting [8]); 26.1% in test [1] (at 50.0 µM); 12% in test [2] (setting [7]); 7% in test [2] (setting [8]); 31.7% in test [2] (at 50.0 µM). Moreover, the growth inhibition in test [3] (setting [7]) is -18%; in test [3] (setting [8]) it was -17%; in test [3] (at 50.0 µM), 12.4%; in test [4] (setting [7]) it was -2%; in test [4] (setting [8]), 16%; in test [4] (at 50.0 µM), 79.5% (active). For the same compound, the growth inhibition in test [5] (setting [7]) was 0%; in test [5] (setting [8]), 11%; in test [5] (at 50.0 µM) it was 0.85%; in test [6] (setting [7]), -8%; in test [6] (setting [8]) it was -10%; in test [6] (at 50.0 µM), -8.35%.

For `O=C(Cc1nc2ccc([N+](=O)[O-])cc2[nH]c1=O)C(=O)Nc1cc(Cl)c(Cl)cc1Cl`, the growth inhibition in test [1] (setting [7]) is -16%; in test [1] (setting [8]), -2%; in test [1] (at 50.0 µM), 8.05%; in test [2] (setting [7]), -16%; in test [2] (setting [8]), -7%; in test [2] (at 50.0 µM) it was -5.45%. The growth inhibition was -7% in test [3] (setting [7]); -15% in test [3] (setting [8]); -6.05% in test [3] (at 50.0 µM); -25% in test [4] (setting [7]); -6% in test [4] (setting [8]); 6.65% in test [4] (at 50.0 µM). The growth inhibition in test [5] (setting [7]) was -16%; in test [5] (setting [8]), 2%; in test [5] (at 50.0 µM) it was 23.9%; in test [6] (setting [7]), -4%; in test [6] (setting [8]), -13%; in test [6] (at 50.0 µM) it was 26.1%.

Turning to `c1cc[c]([Sn]([S]c2cccc3cccnc23)([c]2ccccc2)[c]2ccccc2)cc1`, the growth inhibition in test [1] (setting [7]) was 100% (active); in test [1] (setting [8]) it was 98% (active); in test [1] (at 50.0 µM), 96.3% (active); in test [2] (setting [7]), 100% (active); in test [2] (setting [8]), 100% (active); in test [2] (at 50.0 µM) it was 98.7% (active). For the same compound, the growth inhibition in test [3] (setting [7]) is 100% (active); in test [3] (setting [8]) it was 99% (active); in test [3] (at 50.0 µM) it was 96.9% (active); in test [4] (setting [7]) it was 99% (active); in test [4] (setting [8]) it was 99% (active); in test [4] (at 50.0 µM), 94.2% (active). Moreover, the growth inhibition in test [5] (setting [7]) is 99% (active); in test [5] (setting [8]), 99% (active); in test [5] (at 50.0 µM), 99% (active); in test [6] (setting [7]), 100% (active); in test [6] (setting [8]), 99% (active); in test [6] (at 50.0 µM) it was 98.1% (active).

Regarding `O=C1OCCCOC(=O)c2cc(ccc2O)OCC#CC#CCOc2ccc(O)c1c2`, the growth inhibition in test [1] (setting [7]) is 2%; in test [1] (setting [8]) it was -6%; in test [1] (at 50.0 µM), 12.6%; in test [2] (setting [7]), -4%; in test [2] (setting [8]), 19%; in test [2] (at 50.0 µM) it was 8.75%. Further, the growth inhibition in test [3] (setting [7]) is -1%; in test [3] (setting [8]), -3%; in test [3] (at 50.0 µM) it was 16.1%; in test [4] (setting [7]), 4%; in test [4] (setting [8]), -4%; in test [4] (at 50.0 µM) it was 38.6%. The growth inhibition in test [5] (setting [7]) was 2%; in test [5] (setting [8]), -6%; in test [5] (at 50.0 µM) it was 86.2% (active); in test [6] (setting [7]), 0%; in test [6] (setting [8]), -4%; in test [6] (at 50.0 µM), 29.7%.

Take `C=CCCCCO/N=C/c1c2c(O)c3c(O)c(C)c4c(c3c1O)C(=O)C(C)(O/C=C/C(OC)C(C)C(OC(C)=O)C(C)C(O)C(C)C(O)C(C)/C=C/C=C(\C)C(=O)N2)O4` (configuration not stated): the growth inhibition in test [1] (setting [7]) is 44%; in test [1] (setting [8]), 89% (active); in test [1] (at 50.0 µM), 86.4% (active); in test [2] (setting [7]), 44%; in test [2] (setting [8]) it was 91% (active); in test [2] (at 50.0 µM), 91.8% (active). The growth inhibition is 33% in test [3] (setting [7]); 87% (active) in test [3] (setting [8]); 66.8% in test [3] (at 50.0 µM); 67% in test [4] (setting [7]); 91% (active) in test [4] (setting [8]); 88.3% (active) in test [4] (at 50.0 µM). The growth inhibition in test [5] (setting [7]) is 49%; in test [5] (setting [8]), 93% (active); in test [5] (at 50.0 µM), 79.9% (active); in test [6] (setting [7]) it was 34%; in test [6] (setting [8]) it was 89% (active); in test [6] (at 50.0 µM) it was 85.3% (active).

For the compound `ClCc1nc2ccccc2c2ccccc12`, the growth inhibition in test [1] (setting [7]) was 15%; in test [1] (setting [8]) it was 50%; in test [1] (at 50.0 µM) it was 73.8% (active); in test [2] (setting [7]), 22%; in test [2] (setting [8]) it was 26%; in test [2] (at 50.0 µM), 20.8%. Also, the growth inhibition in test [3] (setting [7]) is 7%; in test [3] (setting [8]) it was 21%; in test [3] (at 50.0 µM), 55.9%; in test [4] (setting [7]), 10%; in test [4] (setting [8]) it was 13%; in test [4] (at 50.0 µM) it was -28.2%. In addition, the growth inhibition is 20% in test [5] (setting [7]); 67% in test [5] (setting [8]); 61.1% in test [5] (at 50.0 µM); 12% in test [6] (setting [7]); 43% in test [6] (setting [8]); 83.5% (active) in test [6] (at 50.0 µM).
